Screen size: about 2,100 compounds; about 320 (15%) were called active. Inconclusive results (about 52%) are left out. The list shows a part of the results. Unmarked numbers belong to inactive results. The call rests on the fitted dose curve; in most records, active means well fitted cell-killing curve with a large enough effect; inconclusive means small, poorly fitted or top-dose-only effect, or effect the other way; inactive means flat fitted curve, though single readings scatter.
On the % scale 0 is the no-effect control and ±100 the full control effect; potency means the concentration at half of the fitted maximal effect.

A short description of this test: Viability Counterscreen for CMV-Luciferase Assay of Inhibitors of ATXN expression. Further: nearly all actives have a fitted effect of over 55% in size. To be noted: HEK-293 CMV-luciferase cells viability, protease fluorescence, 24 h; activity change, negative = cytotoxicity: at the top concentration. The source says:
PI: Daniel Scoles Ph.D. University of Utah School of Medicine, Salt Lake City, Utah MLPCN Grant: NS073009 Spinocerebellar ataxia type 2 (SCA2) is a multisystem neurodegenerative disease caused by a dominantly acting mutation leading to expansion of a polyQ domain in the ataxin-2 protein (ATXN2). SCA2 patients develop progressive ataxia and later lose function in other neuronal systems. Prominent parkinsonian signs develop in some patients. Like many neurodegenerative disorders, no symptomatic or disease-modifying treatments are known. The primary objective of the proposed research is to identify compounds inhibiting ATXN2 expression and to test them for efficacy in SCA2 mouse models. We have developed a cell-based assay paired with an in vivo mouse model using identical luciferase expression constructs. This approach takes advantage of an ATXN2-luciferase transgene, with the luciferase gene flanked by the upstream and downstream portions of the ATXN2 gene. Here we describe a 5-7 dose quantitative high thoroughput screen (qHTS) for compounds lowering ATXN2 expression. We screened the NIH Molecular Libraries Small Molecule Repository (MLSMR) and NCGC's mechanistically annotated (MIPE) and drug repurposing (NPC) collections of compounds for lowering expression of an ATXN2-luciferase reporter in HEK-293 cells. The assay is a multiplexed cell viability assay to ensure target reduction in the absence of cytotoxicity. Secondary qHTS assays included a CMV-luciferase reporter expressed in HEK-293 cells as well as a biochemical assay using recombinant luciferase to detect inhibitors of the reporter enzyme. Compounds that inhibit ATXN2 expression but is not cytotoxic were selected for confirmatory and secondary screens.
PROTOCOL TABLE (as described by Inglese J, Shamu CE and Guy RK. 2007) SEQUENCE No. (e.g., 1, 2, 3, etc.); […] (e.g., Cells, Incubation, Reagent, etc.); VALUE; DESCRIPTION. 1; Cells; 4 uL; white, solid bottom, 1536-well Greiner assay plate. 2; Incubation; 2 hr; 37 degree C in 5% humidified CO2. 3; Compounds; 23 nL; Kalypsis pintool (Wako USA) equipped with a 1536-well pin head. 4; Incubation; 24 hr; 37 degree C in 5% humidfified CO2. 5; Reagent; 1 uL; Gly-Phe-7-Amino-4-trifluoromethylcoumarin. 6; Incubation; 30 min; 37 degree C in 5% humidfified CO2. 7; Detection; Fluorescence; Viewlux plate reader (PerkinElmer). 8; Reagent; 3 uL; SteadyGlo luciferase solution (Promega). 9; Incubation; 5 min; room temperature. 10; Detection; Luminescence; ViewLux plate reader (PerkinElmer). NOTES (numbers refer to Sequence numbers above) 1. HEK-293 cells expressing CMV-luciferase reporter (designated as SC cells) were suspended in phenol-red free DMEM and dispensed in assay plates using a Multidrop Combi dispenser (Thermo Fisher Scientific). 2. Assay plates were incubated. Evaporation was prevented by covering assay plates with metal lids containing holes to allow gas diffusion. 3. Compounds were added in a dose response manner with the final concentrations of 57, 11.4, 2.28, 0.46, 0.091, 0.018, 0.0037 uM. Vehicle-only plates, with DMSO being pin-transferred to columns 5-48, were inserted uniformly at the beginning and the end of each library to monitor and record any shifts in assay performance. 5. 125 uM Gly-Phe-7-Amino-4-trifluoromethylcoumarin (MP Biomedicals) working concentration was used at a final concentration of 25 uM. 7. To assess cell viability; the assay plates were read using the ViewLux high-throughput CCD imager (PerkinElmer), wherein single end-point fluorescence measurement was acquired (excitation 405/10; emission 540/25 nm). 8. Detection reagent SteadyGlo Luciferase (Promega) was added to the assay plate. 10. Luminescence is then measured on the ViewLux imager equipped with a clear emission filter using a 2 sec exposure. […]
Regarding `O=C(NC(Nc1nc2ccc([N+](=O)[O-])cc2s1)(C(F)(F)F)C(F)(F)F)c1ccccc1`, the Potency is 0.562 µM (active).
With `CC(C)c1cccc(C(C)C)c1Nc1cn[nH]c1`, the “activity change, negative = cytotoxicity” value is -15.4%.
In the case of `Cc1ccc(NC(=O)CSc2ccc(Br)cc2)cc1S(=O)(=O)N1CCOCC1`, the “activity change, negative = cytotoxicity” value is -20.3% [at 57.5 µM].
As for `NS(=O)(=O)c1ccc(CCNc2nn3c(-c4cccc(OC(F)(F)F)c4)cnc3s2)cc1`, the “activity change, negative = cytotoxicity” value was -22.9%.
Same read-out and setting: the same measure for `Oc1c(C(Nc2ccccn2)c2cccnc2)cc(Cl)c2cccnc12` (centres undefined): 20.9% [at 57.5 µM]; for `Cn1nc(C(=O)N2CCN(c3ccc(Cl)cc3)CC2)c2c1-c1ccccc1S(=O)(=O)C2`: 10.7%.
Still for that read-out and setting: the same measure for `CN1CCN(c2nc(Nc3ccc(F)cc3)nc(Nc3ccc(F)cc3)n2)CC1`: 20.3% [at 57.5 µM]; for `COc1cccc(CN2CCC2(C)C(=O)Nc2cccc3cccnc23)c1OC` (centres undefined): -16.4%; for `CC(=O)N1c2ccc(S(=O)(=O)N3CCC(C(=O)Nc4cccc(C(F)(F)F)c4)CC3)cc2CC1C` (centres undefined): -28.3% [at 57.5 µM].
For `Cc1ccc(-c2nc3ccc(Cl)cn3c2CC(C)(C)C)cc1`, the “activity change, negative = cytotoxicity” value was 17.4%.
Same read-out and setting: the same measure for `O=c1oc2ccccc2c(O)c1Cc1cc(Cl)c2cccnc2c1O`: 15.7% [at 57.5 µM]; for `CC1(C)Cc2c(c(N3CCOCC3)nc3sc4c(NN)ncnc4c23)CS1`: 23.7% [at 57.5 µM]; for `COc1ccc(/C=C/C(=O)Nc2cccc(S(=O)(=O)N3CCCC3)c2)cc1OC`: 17.8%.
On to `CC(C)COCc1ccc(O)c2ncccc12`, for which the “activity change, negative = cytotoxicity” value is -13.8%.
The same measure, in the same setting: as for `CC1(C)c2[nH]c3ccccc3c2C[C@H]2C(=O)N(Cc3ccccc3F)C(=O)N21`, the figure is -10.7% [at 57.5 µM]; as for `Cc1ccc(Cc2cnc(N3C(=N)SC(C)C3=O)s2)cc1` (centres undefined), -1.76%.
With `O=C(CN1C(=O)C2CCCCC2C1=O)Nc1nc(-c2ccccn2)cs1` (centres undefined), the Potency is 17.8 µM (active).
With `O=C(CSC1=NNC(c2ccccn2)S1)Nc1ccc(C(F)(F)F)cc1` (centres undefined), the Potency was 14.1 µM (active).
As for `CC(C)C(CCNCc1ccccn1)c1ccc(Cl)cc1` (centres undefined), the “activity change, negative = cytotoxicity” value was 5.83% [at 57.5 µM].
`COc1cccc(NC(=O)CSc2nc3ncc(Br)cc3[nH]2)c1`: the “activity change, negative = cytotoxicity” value was 5.16%.
The same measure, in the same setting: as for `N#Cc1ccccc1NC(=O)C1SC(=Nc2ccccc2)C(C(=O)Nc2ccc(Cl)cc2)=C1N` (centres undefined), the figure is -3.29%; as for `O=C(CNC(=O)c1ccccc1Br)N/N=C/c1cc(Br)ccc1O`, -27.5%; as for `O=C(Nc1cccc(Cl)c1)c1ccc2c(c1)SC1=NS(=O)(=O)CCN12`, -19.6%.
Still for that read-out and setting: as for `Cc1c(C(=O)Nc2nccs2)sc2nc(-c3cccs3)cc(C(F)(F)F)c12`, the figure is -21.8%.
For `O=S(=O)(c1ccc(F)cc1)c1snnc1-c1ccccc1`, the Potency was 10 µM (active).
For the molecule `Oc1ccc(Cl)c2cccnc12`, the “activity change, negative = cytotoxicity” value is 25% [at 57.5 µM].
On to `CCCc1cc(NCc2ccccn2)n2nc(C)c(-c3ccccc3)c2n1`, for which the “activity change, negative = cytotoxicity” value was -18.3%.
Take `Cc1cccc2c1-c1sc(C(=O)Nc3ccccc3N3CCN(C)CC3)cc1CO2`: the Potency is 22.4 µM (active).
Consider `Cc1c(N/N=C(\C#N)C(=O)c2ccc(Cl)cc2)c(=O)n(-c2ccccc2)n1C`, for which the Potency was 2.51 µM (active).
On the same count and under the same terms, as for `C(=N\Nc1ccc2nncn2n1)/c1ccccn1`, the figure is 11.2 µM (active).
`O=C(N/N=C\c1ccc([N+](=O)[O-])s1)c1cncc(Br)c1`: the Potency was 10 µM (active).
For the molecule `Cc1cc(C)n(CC(O)Cn2c3ccc(Cl)cc3c3cc(Cl)ccc32)c(=O)n1` (centres undefined), the “activity change, negative = cytotoxicity” value was -19.8%.
As for `c1ccc(Nc2nc(N3CCCCC3)nc(N3CCNCC3)n2)cc1`, the “activity change, negative = cytotoxicity” value is 3.96% [at 57.5 µM].
For `Cc1ccc(S(=O)(=O)/C(=C/Cl)NC(=O)c2ccccc2)cc1`, the Potency was 17.8 µM (active).
The same measure, in the same setting: the same measure for `O=C1N/C(=N/N=C/c2ccccc2O)SC1Cc1ccc(F)cc1` (centres undefined): 14.1 µM (active); for `Cc1ccc(C(C)C)c(OCc2ccc(C(=O)N/N=C/c3cccc(O)c3O)cc2)c1`: 3.98 µM (active).
Regarding `CC(C)n1c(NCc2cc(Cl)ccc2O)nc2ccccc21`, the “activity change, negative = cytotoxicity” value was -6.93%.
Still for that read-out and setting: as for `CCOC(=O)N1CCN(Cc2cc(Cl)c3cccnc3c2O)CC1`, the figure is -27.9%.
As for `COc1ccccc1N(C)S(=O)(=O)c1ccc(C(=O)Nc2ccc(N3CCOCC3)cc2)cc1`, the “activity change, negative = cytotoxicity” value is -29.3% [at 57.5 µM].
Regarding `O=C(O)CSc1cc(NS(=O)(=O)c2ccc(Cl)cc2)c2ccccc2c1O`, the “activity change, negative = cytotoxicity” value was -8.84% [at 57.5 µM].
As for `O=C(N/N=C/c1cc(Cl)ccc1O)c1ccccc1Br`, the “activity change, negative = cytotoxicity” value is 6.59% [at 57.5 µM].
Turning to `COC(=O)c1ccccc1S(=O)(=O)NNC(=O)Nc1ccccc1`, the “activity change, negative = cytotoxicity” value was 7.74%.
With `C=CCNc1oc(-c2ccc(Cl)cc2)nc1C#N`, the “activity change, negative = cytotoxicity” value is 15.1% [at 57.5 µM].
Turning to `CC(C)(C)NCC(=Cc1ccccc1)C(=O)c1ccccc1`, the Potency is 2.24 µM (active).
For the molecule `CCOC(=O)C1CCN(C(=O)c2c(C)oc3c2C(=O)c2ccccc2C3=O)CC1`, the Potency is 15.8 µM (active).
In the case of `O=C(NCc1ccccc1C(F)(F)F)c1cccc2c1C(=O)c1ccc(N3CCC(N4CCCCC4)CC3)cc1S2(=O)=O`, the “activity change, negative = cytotoxicity” value was -2.76%.
On to `Cn1c(=O)c2c(nc(CN3CCN(Cc4ccccc4)CC3)n2Cc2ccc(Cl)cc2)n(C)c1=O`, for which the Potency is 25.1 µM (active).
The same measure, in the same setting: as for `COc1cc(N)ccc1Nc1c2ccccc2nc2ccccc12`, the figure is 14.1 µM (active).
`Cc1cc(Oc2ccc(Cl)cc2)nc(-c2ccccn2)n1`: the “activity change, negative = cytotoxicity” value was 9.12% [at 57.5 µM].
